According to the supplement of paper PMC4206467:

Each molecule was assayed on Perkinsus marinus PRA240 (assay: ATP content (proliferation) relative to DMSO control; higher = more parasite growth (less inhibition)). Conditions: 20 µM; 4 days.
Method: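 Perkinsus marinus PRA240 trophozoites (2-5x10^6 cells/ml, 100 µl, 96-well) were exposed once to MMV Malaria Box compounds at 20 µM (0.1% DMSO) in triplicate. ATP content (ATPlite bioluminescence) was read at day 4 post-exposure and normalised to DMSO + cells control wells (100% activity). Compounds were identified by joining plate and well to the Malaria Box list.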

| SMILES | ATP content [%] |
| --- | --- |
| CN(N=O)C1=C(NC2CCCCC2)C(=O)c2ccccc2C1=O | 45.9 |
| Oc1ccc(C(=C(Cl)Cl)c2ccc(O)cc2)cc1 | 137 |
| CCOc1c(Cl)cc(CNC(C)C(O)c2ccccc2)cc1OC (stereo not given) | 75.7 |
| CCCCCCc1cc(O)c2c3c(c(=O)oc2c1)CCC(C)C3 (stereo not given) | 33.1 |
| CCOc1cc(CNC(C)C(O)c2ccccc2)cc(Cl)c1OCC (stereo not given) | 120 |
| COc1ccc(CN2CCN(Cc3ccccc3)CC2)c(O)c1 | 194 |
| Oc1ccc(Br)cc1CN1CCN(Cc2ccc(Cl)cc2)CC1 | 129 |
| O=C(CCc1ccco1)NC1CCN(CC2(c3ccc(Cl)cc3)CCC2)CC1 | 103 |
| COc1cc(CNCCc2ccc(Cl)cc2)cc(OC)c1O | 130 |
| Oc1ccc(Br)cc1CN1CCN(Cc2cccc(F)c2)CC1 | 95.2 |
